Laboratory results reported in publication PMC7862700, “An all-to-all approach to the identification of sequence-specific readers for epigenetic DNA modifications on cytosine”.

Key:
Assay in all cases: DAPPL (digital affinity profiling via proximity ligation, sequencing); 10 mM Tris-HCl pH 7.5, 50 mM NaCl, 1 mM DTT, 4% glycerol, room temperature, 30 min; GST-TFs on glutathione beads, 16-mer random dsDNA library, 0.1% formaldehyde crosslink after washing; high values mean tight binding
FLI1 = biological target: T1, FLI1 (Homo sapiens, UniProt Q01543 1-452); conditions: protein: recombinant; tags: N-terminal GST; dsDNA, one strand shown
T1 sequence: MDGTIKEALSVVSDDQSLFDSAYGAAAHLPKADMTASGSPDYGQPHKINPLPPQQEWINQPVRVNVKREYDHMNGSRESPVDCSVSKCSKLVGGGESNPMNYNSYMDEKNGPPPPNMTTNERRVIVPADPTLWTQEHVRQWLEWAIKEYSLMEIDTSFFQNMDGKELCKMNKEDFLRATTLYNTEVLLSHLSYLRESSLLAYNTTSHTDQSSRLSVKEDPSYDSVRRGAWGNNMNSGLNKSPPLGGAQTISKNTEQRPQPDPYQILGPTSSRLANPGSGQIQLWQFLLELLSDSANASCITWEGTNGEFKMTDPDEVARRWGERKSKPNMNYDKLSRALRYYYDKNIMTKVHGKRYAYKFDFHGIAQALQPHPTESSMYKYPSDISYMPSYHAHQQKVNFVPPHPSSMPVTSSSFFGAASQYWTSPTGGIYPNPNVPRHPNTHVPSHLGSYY
How it was run: (§1)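 GST fusions of human transcription factors were expressed in yeast and captured with glutathione beads. Once given DNA barcodes and pooled alongside a tag-only sample, they were incubated for 30 min at room temperature with 200 nmole of a random double-stranded 16-mer DNA library in Tris/NaCl/DTT/glycerol buffer, then washed, crosslinked (0.1% formaldehyde), proximity-ligated, PCR-amplified and sequenced on an Illumina NextSeq500. The binding signal of each hexamer is its read frequency for a factor divided by its frequency for the tag-only sample.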

ELK1 = biological target: T2, ELK1 (Homo sapiens, UniProt P19419 1-428); conditions: protein: recombinant; tags: N-terminal GST; dsDNA, one strand shown
T2 sequence: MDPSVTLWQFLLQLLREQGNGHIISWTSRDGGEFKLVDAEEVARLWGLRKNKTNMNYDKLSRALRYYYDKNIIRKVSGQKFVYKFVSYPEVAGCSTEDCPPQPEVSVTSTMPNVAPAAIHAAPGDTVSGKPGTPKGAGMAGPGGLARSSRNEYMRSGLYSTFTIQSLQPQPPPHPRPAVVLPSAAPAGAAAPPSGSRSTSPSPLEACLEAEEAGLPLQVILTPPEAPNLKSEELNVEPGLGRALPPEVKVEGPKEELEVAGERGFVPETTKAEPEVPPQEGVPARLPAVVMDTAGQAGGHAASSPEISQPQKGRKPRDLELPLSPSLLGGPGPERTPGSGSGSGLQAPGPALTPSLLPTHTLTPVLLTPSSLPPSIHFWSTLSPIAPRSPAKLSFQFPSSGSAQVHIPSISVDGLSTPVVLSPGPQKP
How it was run: as §1

GABPA = biological target: T3, GABPA (Homo sapiens, UniProt Q06546 1-454); conditions: protein: recombinant; tags: N-terminal GST; dsDNA, one strand shown
T3 sequence: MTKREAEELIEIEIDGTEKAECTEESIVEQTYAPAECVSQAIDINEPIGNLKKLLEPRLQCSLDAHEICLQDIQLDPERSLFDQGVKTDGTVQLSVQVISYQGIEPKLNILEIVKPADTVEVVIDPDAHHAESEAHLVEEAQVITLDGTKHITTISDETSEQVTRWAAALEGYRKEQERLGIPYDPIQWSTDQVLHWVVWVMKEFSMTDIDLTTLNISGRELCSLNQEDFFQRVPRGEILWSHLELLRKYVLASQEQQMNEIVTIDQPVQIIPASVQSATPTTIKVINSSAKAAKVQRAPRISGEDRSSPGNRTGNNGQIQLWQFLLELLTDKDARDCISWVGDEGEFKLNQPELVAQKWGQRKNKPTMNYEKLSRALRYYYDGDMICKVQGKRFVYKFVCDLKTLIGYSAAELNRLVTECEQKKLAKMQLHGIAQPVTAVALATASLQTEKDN
How it was run: as §1

ERG = biological target: T4, ERG (Homo sapiens, UniProt P11308 1-479); conditions: protein: recombinant; tags: N-terminal GST; dsDNA, one strand shown
T4 sequence: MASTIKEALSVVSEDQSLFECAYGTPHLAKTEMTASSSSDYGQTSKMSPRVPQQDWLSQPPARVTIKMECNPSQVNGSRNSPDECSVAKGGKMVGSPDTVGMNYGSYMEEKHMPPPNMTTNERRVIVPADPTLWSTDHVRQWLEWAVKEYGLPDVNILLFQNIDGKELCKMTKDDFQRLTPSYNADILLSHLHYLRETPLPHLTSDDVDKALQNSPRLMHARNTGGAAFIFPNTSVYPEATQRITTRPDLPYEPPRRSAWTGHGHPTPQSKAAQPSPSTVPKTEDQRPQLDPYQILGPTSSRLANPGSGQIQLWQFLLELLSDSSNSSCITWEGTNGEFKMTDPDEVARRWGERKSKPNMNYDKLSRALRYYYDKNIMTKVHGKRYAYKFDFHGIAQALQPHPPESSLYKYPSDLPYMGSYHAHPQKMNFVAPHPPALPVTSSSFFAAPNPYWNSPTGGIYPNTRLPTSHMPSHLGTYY
How it was run: as §1

ELF1 = ELF1 (Homo sapiens, UniProt P32519 1-619); conditions: protein: recombinant; tags: N-terminal GST; dsDNA, one strand shown
How it was run: as §1

EHF = biological target: T5, EHF (Homo sapiens, UniProt Q9NZC4 1-300); conditions: protein: recombinant; tags: N-terminal GST; dsDNA, one strand shown
T5 sequence: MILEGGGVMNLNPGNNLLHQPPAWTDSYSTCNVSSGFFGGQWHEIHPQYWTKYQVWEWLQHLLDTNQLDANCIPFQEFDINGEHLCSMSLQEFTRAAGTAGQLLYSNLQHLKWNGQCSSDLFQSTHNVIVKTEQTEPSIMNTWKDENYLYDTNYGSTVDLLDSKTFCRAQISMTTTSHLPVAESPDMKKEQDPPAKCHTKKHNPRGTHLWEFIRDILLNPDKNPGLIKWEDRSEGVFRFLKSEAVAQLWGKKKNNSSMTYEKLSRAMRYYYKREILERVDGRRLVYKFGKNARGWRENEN
How it was run: as §1

SPI1 = SPI1 (Homo sapiens, UniProt P17947 1-270); conditions: protein: recombinant; tags: N-terminal GST; dsDNA, one strand shown
How it was run: as §1

SPIB = SPIB (Homo sapiens, UniProt Q01892 1-262); conditions: protein: recombinant; tags: N-terminal GST; dsDNA, one strand shown
How it was run: as §1

ELK3 = biological target: T6, ELK3 (Homo sapiens, UniProt P41970 1-407); conditions: protein: recombinant; tags: N-terminal GST; dsDNA, one strand shown
T6 sequence: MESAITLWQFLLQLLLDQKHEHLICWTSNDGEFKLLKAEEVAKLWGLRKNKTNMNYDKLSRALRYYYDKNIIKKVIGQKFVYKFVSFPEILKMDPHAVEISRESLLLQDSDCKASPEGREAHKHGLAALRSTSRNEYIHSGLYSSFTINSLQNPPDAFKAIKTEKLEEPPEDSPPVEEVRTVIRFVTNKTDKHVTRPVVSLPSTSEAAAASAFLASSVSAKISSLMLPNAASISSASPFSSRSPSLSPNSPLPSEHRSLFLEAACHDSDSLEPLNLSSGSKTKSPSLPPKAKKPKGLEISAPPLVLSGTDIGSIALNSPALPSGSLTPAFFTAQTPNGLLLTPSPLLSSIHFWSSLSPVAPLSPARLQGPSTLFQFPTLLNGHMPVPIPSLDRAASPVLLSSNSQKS
How it was run: as §1

FEV = biological target: T7, FEV (Homo sapiens, UniProt Q99581 1-238); conditions: protein: recombinant; tags: N-terminal GST; dsDNA, one strand shown
T7 sequence: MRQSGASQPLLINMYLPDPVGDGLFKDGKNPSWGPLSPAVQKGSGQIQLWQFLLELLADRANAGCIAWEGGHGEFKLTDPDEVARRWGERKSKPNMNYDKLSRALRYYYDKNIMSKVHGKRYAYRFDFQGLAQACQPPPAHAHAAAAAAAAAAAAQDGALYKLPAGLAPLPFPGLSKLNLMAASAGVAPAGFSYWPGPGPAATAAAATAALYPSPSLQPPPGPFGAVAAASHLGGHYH
How it was run: as §1

ETV5 = ETV5 (Homo sapiens, UniProt P41161 1-510); conditions: protein: recombinant; tags: N-terminal GST; dsDNA, one strand shown
How it was run: as §1

HSF1 = HSF1 (Homo sapiens, UniProt Q00613 1-529); conditions: protein: recombinant; tags: N-terminal GST; chain copies: 3; dsDNA, one strand shown
How it was run: as §1

SPIC = biological target: T8, SPIC (Homo sapiens, UniProt Q8N5J4 1-248); conditions: protein: recombinant; tags: N-terminal GST; dsDNA, one strand shown
T8 sequence: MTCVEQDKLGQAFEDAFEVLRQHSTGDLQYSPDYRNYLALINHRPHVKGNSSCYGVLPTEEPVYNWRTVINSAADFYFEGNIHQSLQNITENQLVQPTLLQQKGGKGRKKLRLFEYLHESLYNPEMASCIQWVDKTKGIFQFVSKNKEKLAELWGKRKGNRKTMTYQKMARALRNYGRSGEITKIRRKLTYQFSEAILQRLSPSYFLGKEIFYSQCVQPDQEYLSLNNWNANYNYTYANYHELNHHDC
How it was run: as §1

ELF4 = ELF4 (Homo sapiens, UniProt Q99607 1-663); conditions: protein: recombinant; tags: N-terminal GST; dsDNA, one strand shown
How it was run: as §1

ELK4 = biological target: T9, ELK4 (Homo sapiens, UniProt P28324-2 1-405); conditions: protein: recombinant; tags: N-terminal GST; dsDNA, one strand shown
T9 sequence: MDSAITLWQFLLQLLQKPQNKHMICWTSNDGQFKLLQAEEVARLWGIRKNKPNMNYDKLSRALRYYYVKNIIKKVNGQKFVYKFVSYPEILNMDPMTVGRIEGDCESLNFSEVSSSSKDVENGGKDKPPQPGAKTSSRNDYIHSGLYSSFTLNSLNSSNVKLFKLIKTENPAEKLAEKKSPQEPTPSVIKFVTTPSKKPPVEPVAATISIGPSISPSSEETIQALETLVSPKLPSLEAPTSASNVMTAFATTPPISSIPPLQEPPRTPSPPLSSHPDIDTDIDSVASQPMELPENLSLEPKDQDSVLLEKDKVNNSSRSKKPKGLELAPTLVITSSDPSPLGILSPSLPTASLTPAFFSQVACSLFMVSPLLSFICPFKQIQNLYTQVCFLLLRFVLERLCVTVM
How it was run: as §1

ETV2 = biological target: T10, ETV2 (Homo sapiens, UniProt O00321 1-342); conditions: protein: recombinant; tags: N-terminal GST; dsDNA, one strand shown
T10 sequence: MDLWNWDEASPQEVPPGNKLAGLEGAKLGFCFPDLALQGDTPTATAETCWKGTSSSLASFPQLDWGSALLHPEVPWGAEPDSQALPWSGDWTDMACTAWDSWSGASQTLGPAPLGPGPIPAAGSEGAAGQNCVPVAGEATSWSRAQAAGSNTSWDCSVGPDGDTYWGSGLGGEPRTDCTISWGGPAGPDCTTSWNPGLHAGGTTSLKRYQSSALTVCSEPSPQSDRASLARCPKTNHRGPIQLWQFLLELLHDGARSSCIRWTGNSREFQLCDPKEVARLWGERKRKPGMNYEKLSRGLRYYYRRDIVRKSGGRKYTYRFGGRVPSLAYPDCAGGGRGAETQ
How it was run: as §1

ELF3 = biological target: T11, ELF3 (Homo sapiens, UniProt P78545 1-371); conditions: protein: recombinant; tags: N-terminal GST; dsDNA, one strand shown
T11 sequence: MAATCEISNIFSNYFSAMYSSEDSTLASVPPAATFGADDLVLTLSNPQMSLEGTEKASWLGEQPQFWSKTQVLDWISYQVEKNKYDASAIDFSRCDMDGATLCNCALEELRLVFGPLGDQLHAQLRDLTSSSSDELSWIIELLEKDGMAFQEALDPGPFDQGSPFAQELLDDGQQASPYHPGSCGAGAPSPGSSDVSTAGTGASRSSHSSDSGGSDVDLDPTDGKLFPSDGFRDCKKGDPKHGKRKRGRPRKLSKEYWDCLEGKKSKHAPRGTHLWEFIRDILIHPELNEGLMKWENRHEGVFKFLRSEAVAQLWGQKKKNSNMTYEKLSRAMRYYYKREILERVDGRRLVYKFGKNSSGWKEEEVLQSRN
How it was run: as §1

CRX = CRX (Homo sapiens, UniProt O43186 1-299); conditions: protein: recombinant; tags: N-terminal GST; dsDNA, one strand shown
How it was run: as §1

ETV1 = ETV1 (Homo sapiens, UniProt P50549 1-477); conditions: protein: recombinant; tags: N-terminal GST; dsDNA, one strand shown
How it was run: as §1

HSF1, sequence (Q00613 whole entry): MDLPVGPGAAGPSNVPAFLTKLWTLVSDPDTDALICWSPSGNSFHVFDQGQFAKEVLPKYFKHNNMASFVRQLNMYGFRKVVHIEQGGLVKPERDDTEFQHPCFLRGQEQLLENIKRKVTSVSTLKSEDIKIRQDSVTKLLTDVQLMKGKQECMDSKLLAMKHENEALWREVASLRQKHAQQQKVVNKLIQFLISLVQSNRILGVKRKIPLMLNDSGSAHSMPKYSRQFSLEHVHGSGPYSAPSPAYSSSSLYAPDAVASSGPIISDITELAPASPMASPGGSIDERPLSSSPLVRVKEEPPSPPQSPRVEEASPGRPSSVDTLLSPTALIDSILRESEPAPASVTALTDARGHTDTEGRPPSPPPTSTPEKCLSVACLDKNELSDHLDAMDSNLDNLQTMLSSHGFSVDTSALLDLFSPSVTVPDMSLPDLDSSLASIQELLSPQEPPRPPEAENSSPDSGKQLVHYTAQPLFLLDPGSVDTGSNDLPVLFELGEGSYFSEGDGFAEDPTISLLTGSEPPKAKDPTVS
CRX, sequence (O43186 whole entry): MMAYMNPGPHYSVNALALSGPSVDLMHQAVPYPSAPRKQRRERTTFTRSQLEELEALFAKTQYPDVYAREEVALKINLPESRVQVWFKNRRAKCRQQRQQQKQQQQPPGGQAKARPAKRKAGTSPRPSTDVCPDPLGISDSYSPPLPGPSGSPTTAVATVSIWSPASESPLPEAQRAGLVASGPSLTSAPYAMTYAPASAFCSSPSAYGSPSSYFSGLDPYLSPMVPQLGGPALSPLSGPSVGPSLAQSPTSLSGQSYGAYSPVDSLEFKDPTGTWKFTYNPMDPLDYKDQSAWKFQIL
ETV1, sequence (P50549 whole entry): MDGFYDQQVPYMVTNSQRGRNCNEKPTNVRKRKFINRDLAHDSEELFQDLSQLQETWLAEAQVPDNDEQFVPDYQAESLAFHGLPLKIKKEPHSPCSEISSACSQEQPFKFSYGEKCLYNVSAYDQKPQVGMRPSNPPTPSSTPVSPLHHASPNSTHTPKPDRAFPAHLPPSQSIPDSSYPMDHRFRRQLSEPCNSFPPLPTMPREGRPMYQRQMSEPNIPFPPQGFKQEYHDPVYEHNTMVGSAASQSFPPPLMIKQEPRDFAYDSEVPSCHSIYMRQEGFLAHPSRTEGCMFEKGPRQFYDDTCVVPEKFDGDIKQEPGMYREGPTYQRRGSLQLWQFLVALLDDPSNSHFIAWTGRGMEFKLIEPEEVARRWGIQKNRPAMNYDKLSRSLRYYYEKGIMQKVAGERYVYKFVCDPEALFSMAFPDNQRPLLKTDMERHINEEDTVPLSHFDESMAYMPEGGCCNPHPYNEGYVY
SPIB, sequence (Q01892 whole entry): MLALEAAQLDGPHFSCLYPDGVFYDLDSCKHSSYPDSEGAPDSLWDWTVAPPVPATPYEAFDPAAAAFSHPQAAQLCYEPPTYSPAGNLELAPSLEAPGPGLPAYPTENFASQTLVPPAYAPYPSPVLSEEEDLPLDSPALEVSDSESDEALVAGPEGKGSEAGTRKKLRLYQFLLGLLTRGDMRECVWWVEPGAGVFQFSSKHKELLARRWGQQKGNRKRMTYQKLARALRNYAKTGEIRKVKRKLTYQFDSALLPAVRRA
ELF1, sequence (P32519 whole entry): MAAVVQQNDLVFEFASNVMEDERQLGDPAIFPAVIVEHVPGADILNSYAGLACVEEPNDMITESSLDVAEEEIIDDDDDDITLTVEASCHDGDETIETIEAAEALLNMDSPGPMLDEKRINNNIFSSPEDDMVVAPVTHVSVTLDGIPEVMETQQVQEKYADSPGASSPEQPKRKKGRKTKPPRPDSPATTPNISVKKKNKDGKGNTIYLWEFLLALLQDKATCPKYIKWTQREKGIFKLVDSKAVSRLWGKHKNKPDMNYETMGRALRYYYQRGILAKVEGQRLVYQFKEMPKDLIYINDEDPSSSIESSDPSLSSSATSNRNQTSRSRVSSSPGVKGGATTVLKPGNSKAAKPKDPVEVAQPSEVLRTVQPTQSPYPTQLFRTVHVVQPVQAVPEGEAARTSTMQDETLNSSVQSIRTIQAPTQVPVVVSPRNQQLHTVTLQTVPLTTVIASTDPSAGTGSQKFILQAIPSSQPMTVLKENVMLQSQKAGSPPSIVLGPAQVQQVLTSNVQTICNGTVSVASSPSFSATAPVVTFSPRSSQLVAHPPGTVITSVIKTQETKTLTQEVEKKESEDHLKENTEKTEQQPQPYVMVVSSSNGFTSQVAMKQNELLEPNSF
ELF4, sequence (Q99607 whole entry): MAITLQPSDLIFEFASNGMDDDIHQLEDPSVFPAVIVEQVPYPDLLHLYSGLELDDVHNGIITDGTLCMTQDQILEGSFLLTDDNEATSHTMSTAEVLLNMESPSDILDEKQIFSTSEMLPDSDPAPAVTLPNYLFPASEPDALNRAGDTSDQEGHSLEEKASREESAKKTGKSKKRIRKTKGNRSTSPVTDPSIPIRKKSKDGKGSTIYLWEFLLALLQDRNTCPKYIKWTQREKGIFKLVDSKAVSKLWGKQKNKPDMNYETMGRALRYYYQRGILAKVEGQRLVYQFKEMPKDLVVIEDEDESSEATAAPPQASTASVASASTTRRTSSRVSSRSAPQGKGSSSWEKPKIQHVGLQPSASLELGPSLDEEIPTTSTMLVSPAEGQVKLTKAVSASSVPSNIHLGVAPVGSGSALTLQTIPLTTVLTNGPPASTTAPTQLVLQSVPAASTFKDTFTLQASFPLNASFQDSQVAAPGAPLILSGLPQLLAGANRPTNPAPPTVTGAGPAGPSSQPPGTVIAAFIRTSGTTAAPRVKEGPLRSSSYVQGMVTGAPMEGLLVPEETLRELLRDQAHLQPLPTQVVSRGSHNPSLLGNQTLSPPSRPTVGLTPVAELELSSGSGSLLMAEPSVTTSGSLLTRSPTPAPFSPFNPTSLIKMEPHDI
ETV5, sequence (P41161 whole entry): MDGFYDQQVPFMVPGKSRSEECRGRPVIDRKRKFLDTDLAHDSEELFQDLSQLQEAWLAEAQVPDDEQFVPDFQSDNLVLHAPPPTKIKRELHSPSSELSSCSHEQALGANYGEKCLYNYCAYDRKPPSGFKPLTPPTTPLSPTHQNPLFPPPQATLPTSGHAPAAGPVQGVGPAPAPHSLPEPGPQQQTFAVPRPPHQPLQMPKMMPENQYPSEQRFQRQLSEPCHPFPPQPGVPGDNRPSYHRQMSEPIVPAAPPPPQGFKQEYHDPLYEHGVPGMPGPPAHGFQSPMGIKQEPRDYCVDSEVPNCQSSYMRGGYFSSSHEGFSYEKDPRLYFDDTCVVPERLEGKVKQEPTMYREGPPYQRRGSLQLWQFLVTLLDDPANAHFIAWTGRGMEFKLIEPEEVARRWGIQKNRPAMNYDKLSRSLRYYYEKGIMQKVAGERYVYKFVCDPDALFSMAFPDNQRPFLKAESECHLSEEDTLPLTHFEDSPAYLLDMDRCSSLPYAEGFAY

For TGTATT, the binding signal (FLI1) was 1.38 fold enrichment (6-mer frequency, TF over GST control), the binding signal (ELK1) was 1.31 fold enrichment (6-mer frequency, TF over GST control) and the binding signal (GABPA) was 1.33 fold enrichment (6-mer frequency, TF over GST control). The binding signal (ERG) was 1.32 fold enrichment (6-mer frequency, TF over GST control), the binding signal (ELF1) was 1.37 fold enrichment (6-mer frequency, TF over GST control) and the binding signal (EHF) was 1.34 fold enrichment (6-mer frequency, TF over GST control). For the same sequence, the binding signal (SPI1) was 1.28 fold enrichment (6-mer frequency, TF over GST control), the binding signal (SPIB) was 1.28 fold enrichment (6-mer frequency, TF over GST control) and the binding signal (ELK3) was 1.43 fold enrichment (6-mer frequency, TF over GST control). The binding signal (FEV) was 1.34 fold enrichment (6-mer frequency, TF over GST control), the binding signal (ETV5) was 1.33 fold enrichment (6-mer frequency, TF over GST control) and the binding signal (HSF1) was 1.3 fold enrichment (6-mer frequency, TF over GST control). For the same sequence, the binding signal (SPIC) was 1.4 fold enrichment (6-mer frequency, TF over GST control), the binding signal (ELF4) was 1.36 fold enrichment (6-mer frequency, TF over GST control) and the binding signal (ELK4) was 1.33 fold enrichment (6-mer frequency, TF over GST control). For the same sequence, the binding signal (ETV2) was 1.32 fold enrichment (6-mer frequency, TF over GST control), the binding signal (ELF3) was 1.24 fold enrichment (6-mer frequency, TF over GST control) and the binding signal (CRX) was 1.56 fold enrichment (6-mer frequency, TF over GST control). For the same sequence, the binding signal (ETV1) was 1.4 fold enrichment (6-mer frequency, TF over GST control).
